From PubChem BioAssay come the findings set out here.

The structures appear in SMILES notation. Calls of active or inactive are those of the source.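 Rule for the calls, unless noted: active = inhibition of the reporter signal at or above 50%; inactive = inhibition below 50%.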

Test [1] in a line: inhibitors of TNFa-induced NFkB p65 translocation, primary screen, imaging, HUVEC, MLSMR starter and 10KST1 sets (AID 438;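 active = inhibition above 20% together with a positive visual image hit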;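 note: compound added about 3h40 before a 20 min TNFalpha stimulation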;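 for inhibition: signal is the nuclear over cytoplasmic p65 intensity ratio per well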). Particulars: HUVEC TNFa-induced p65 nuclear translocation; cell count: measured here: nuclei count (cytotoxicity indicator), at 2.08 µM; inhibition: at 2 µM, stronger effect = higher value, 0% TNFa-plus-vehicle, 100% no-TNFa wells.
A short description of test [2]: inhibitors of mutant huntingtin aggregation, primary screen, imaging, exon1htt(103Q)mCFP cells, high-content imaging (AID 483;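 active = visual image review flags a hit and inhibition of aggregation exceeds 20%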;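 note: compound exposure lasted 3 days before fixation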;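 for nuclei count: percent of the per-plate median nuclei count of sample wells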). The settings on record: exon1htt(103Q)mCFP cell line, aggregate imaging, at 2 µM; inhibition of aggregation: stronger effect = higher value; nuclei count: measured here: cell count, toxicity.
Test [3] can be described thus: inhibitors of E-selectin induction by TNFa, primary screen, imaging, HUVEC, immunofluorescence, MLSMR starter and 10KST1 sets (AID 487;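 active = visually confirmed hit in the image check and inhibition above 20%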;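 for inhibition: signal is fraction of cell area covered by stained E-selectin grains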;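 for nuclei count: 100% = median nuclei count of all wells on the same plate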). Particulars: HUVEC TNFalpha-induced E-selectin immunofluorescence imaging, at 2 µM; inhibition: stronger effect = higher value; nuclei count: measured here: cell number, toxicity.
Test [4] concerns the target Voltage-gated potassium channel subunit beta-2 (Rattus norvegicus) (UniProt P62483). The test can be described thus: KvBeta enzyme negative modulators, primary screen, biochemical, NADPH fluorescence (AID 622;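 active = fluorescence slope higher than the sample average by over 3 SD, cut at about -0.22 in these data, passing the limit was not always enough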;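 note: slope of raw intensity against log time taken from 70 to 1610 s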). The settings on record: recombinant KvBeta, 4-cyanobenzaldehyde reduction, at 10 µM, stronger effect = higher value.
Test [5] has the same target. The experiment in a line: KvBeta positive modulators, primary screen, biochemical, NADPH fluorescence (AID 623;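 active = NADPH fluorescence slope more negative than the mean of all samples by about 3 SD, 99.7% confidence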;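 note: fluorescence intensity change per second fitted from 20 to 320 s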). The settings on record: Recombinant KvBeta, NADPH fluorescence decrease slope, 10 min; at 10 µM; stronger effect = lower value.
Test [6] has as its target Alpha-2C adrenergic receptor (Homo sapiens) (UniProt P18825). The test can be described thus: modulators of alpha2C/GIRK thallium flux, primary screen, cell-based, HEK293 alpha2C/GIRK1/2 (AID 624;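 active = fluorescence slope after compound addition differing from the mean of all screened samples at 99.7% confidence, in either direction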;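 note: slope of fluorescence ratio to pre-addition baseline per second over 15 to 24 s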). Particulars: thallium flux BTC fluorescence, at 10 µM, actives lie on both sides.
Test [7] in a line: inhibitors of Sendai virus-induced IRF3 signaling, primary screen, TLR/RLR signaling modifier project, cell-based, Sendai virus stimulus, luciferase, 10K MLSCN set (AID 602276;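 active = inhibition at or above 50% at 10 µM; inactive = inhibition below 50%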;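 note: firefly luciferase from ISG56 promoter only with Renilla not read in this screen; 0% = Sendai virus plus DMSO and 100% = medium plus DMSO without virus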). The settings on record: HEK293 RL24 IRF3 luciferase reporter, at 10 µM, stronger effect = higher value. In general terms: Reporter assays use an easily measured gene product as a stand-in for the process of interest.

Test [8] in a line: inhibitors of poly I:C-induced TLR3 signaling, primary screen, cell-based, poly I:C stimulus, luciferase, 10K MLSCN set (AID 602277). Particulars: HEK293-TLR3 RL24 IRF3 luciferase reporter, at 10 µM, stronger effect = higher value.

Chain of Alpha-2C adrenergic receptor (Homo sapiens) (P18825 whole entry, looked up): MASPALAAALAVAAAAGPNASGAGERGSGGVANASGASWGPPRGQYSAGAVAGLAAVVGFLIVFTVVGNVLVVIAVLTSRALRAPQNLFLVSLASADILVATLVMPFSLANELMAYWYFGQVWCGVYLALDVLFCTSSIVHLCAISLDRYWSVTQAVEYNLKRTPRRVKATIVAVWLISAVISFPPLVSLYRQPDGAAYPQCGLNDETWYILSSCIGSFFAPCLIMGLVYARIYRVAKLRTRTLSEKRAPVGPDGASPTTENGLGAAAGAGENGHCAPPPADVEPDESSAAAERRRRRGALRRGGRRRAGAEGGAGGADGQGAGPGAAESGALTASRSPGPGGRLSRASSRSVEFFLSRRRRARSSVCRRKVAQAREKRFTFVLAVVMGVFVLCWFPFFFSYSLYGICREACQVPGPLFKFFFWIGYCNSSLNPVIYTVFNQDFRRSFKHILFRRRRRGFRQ
Chain of Voltage-gated potassium channel subunit beta-2 (Rattus norvegicus) (P62483 whole entry, looked up): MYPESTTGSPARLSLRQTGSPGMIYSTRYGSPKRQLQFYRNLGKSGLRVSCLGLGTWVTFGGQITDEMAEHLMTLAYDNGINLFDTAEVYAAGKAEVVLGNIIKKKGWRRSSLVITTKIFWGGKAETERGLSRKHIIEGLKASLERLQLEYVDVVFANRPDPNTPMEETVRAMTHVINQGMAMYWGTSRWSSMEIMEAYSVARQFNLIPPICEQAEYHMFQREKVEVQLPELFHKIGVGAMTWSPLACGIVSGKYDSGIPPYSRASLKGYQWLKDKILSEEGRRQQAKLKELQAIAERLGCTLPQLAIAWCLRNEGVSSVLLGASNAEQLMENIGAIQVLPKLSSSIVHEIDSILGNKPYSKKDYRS

The term inhibition denotes the relative decrease from the control value, in per cent. As for `COc1cccc(C=Nc2ccc3c(c2)OCCO3)c1O`, the cell count in test [1] was 301. In addition, the inhibition in test [1] was 5.1% (inactive); in test [3] it was 25.8% (inactive); in test [7], 12.6% (inactive); in test [8], -2.51% (inactive). Also, the inhibition of aggregation in test [2] was 9% (inactive). In addition, the figures for the nuclei count in test [2] and in test [3] were 97.3% and 83.4%, respectively. Also, in test [4], the fluorescence slope was -0.501 (inactive). For the same compound, in test [5], the NADPH fluorescence slope was -3.1e-05 (inactive). In test [6], the slope was 0.00551 (inactive).

Regarding `CN(C)S(=O)(=O)N1CCN(S(=O)(=O)c2ccc(F)cc2)CC1`, in test [1], the cell count turned out to be 787. Moreover, the inhibition in test [1] was 3.6% (inactive); in test [3], -118% (inactive); in test [7], -20.1% (inactive); in test [8] it was -21% (inactive). Also, the inhibition of aggregation in test [2] was -7% (inactive). Further, the results for the nuclei count in test [2] and in test [3] were 103% and 141%, respectively. Besides, the fluorescence slope in test [4] was -0.436 (inactive). Also, the NADPH fluorescence slope in test [5] was -9.3e-07 (inactive). Besides, in test [6], the slope was 0.00495 (inactive).

For the compound `COCCNC(=O)c1ccc(CS(=O)(=O)c2ccc(OC)cc2)o1`, in test [1], the cell count is 636. Besides, the inhibition in test [1] was 4.1% (inactive); in test [3] it was 5.3% (inactive); in test [7] it was 9.76% (inactive); in test [8], 25.7% (inactive). Further, the inhibition of aggregation in test [2] was -4.8% (inactive). Besides, the nuclei count in test [2] was 96.8%; in test [3], 124%. For the same compound, the fluorescence slope in test [4] was -0.583 (inactive). For the same compound, the NADPH fluorescence slope in test [5] is -5.4e-05 (inactive). Besides, in test [6], the slope is 0.00675 (inactive).

In the case of `CC1=C(C(=O)Nc2ccccc2C)C(c2ccc(C)o2)N2C(=O)CSC2=N1` (centres undefined), in test [1], the cell count amounted to 642. Also, the inhibition was -16.7% (inactive) in test [1], -5.9% (inactive) in test [3], 16.5% (inactive) in test [7] and 21.5% (inactive) in test [8]. Also, in test [2], the inhibition of aggregation was 0% (inactive). Besides, the figures for the nuclei count in test [2] and in test [3] were 106% and 95.6%, respectively. In addition, in test [4], the fluorescence slope is -0.44 (inactive). Also, the NADPH fluorescence slope in test [5] is -1.8e-05 (inactive). In addition, the slope in test [6] was 0.00436 (inactive).

`CC(=O)Nc1nc2c(c3c1c(=O)oc1ccccc13)CC(C)CC2` (centres undefined): the cell count in test [1] stood at 509. Besides, the inhibition in test [1] was -11.6% (inactive); in test [3] it was 13.1% (inactive); in test [7], 12.8% (inactive); in test [8], 32.3% (inactive). In addition, the inhibition of aggregation in test [2] was 14.7% (inactive). Further, the nuclei count in test [2] worked out at 61.9%; in test [3] it was 82.7%. Besides, the fluorescence slope in test [4] was -0.457 (inactive). Also, the NADPH fluorescence slope in test [5] was -1.3e-05 (inactive). Also, the slope in test [6] is 0.00575 (inactive).

For `Cc1nnc(NC(=O)CSc2nnc(-c3ccc(S(=O)(=O)N4CCCC4)cc3)n2C)s1`, the cell count in test [1] worked out at 575. Moreover, the inhibition in test [1] is -16.3% (inactive); in test [3], -21.6% (inactive); in test [7], 17.1% (inactive); in test [8], 17.7% (inactive). In addition, in test [2], the inhibition of aggregation was 14.6% (inactive). In addition, the nuclei count amounted to 85.9% in test [2] and 91.4% in test [3]. For the same compound, the fluorescence slope in test [4] was -0.495 (inactive). The NADPH fluorescence slope in test [5] was -2.2e-05 (inactive). Moreover, the slope in test [6] is 0.00452 (inactive).

`Cc1ccc(N(C(=O)C2CCC(=O)N2)C2(C(=O)NC3CCCCC3)CCCCC2)cc1` (centres undefined): in test [1], the cell count amounted to 690. Also, the inhibition in test [1] was 11.9% (inactive); in test [3], -16.1% (inactive); in test [7], -4.63% (inactive); in test [8], 5.62% (inactive). For the same compound, in test [2], the inhibition of aggregation is 22.8% (inactive). Moreover, the nuclei count in test [2] came out at 85.5%; in test [3], 84.9%. In addition, in test [4], the fluorescence slope is -0.558 (inactive). In addition, the NADPH fluorescence slope in test [5] was 3.4e-05 (inactive). The slope in test [6] was 0.00517 (inactive).

As to `O=C(CCN1C(=O)c2ccccc2C1=O)Nc1ccc(F)cc1`, the cell count in test [1] worked out at 442. In addition, the inhibition in test [1] is 4.9% (inactive); in test [3] it was 14.4% (inactive); in test [7], 9.91% (inactive); in test [8] it was 13.8% (inactive). In test [2], the inhibition of aggregation is -0.3% (inactive). In addition, the nuclei count was 117% in test [2] and 109% in test [3]. Also, the fluorescence slope in test [4] was -0.375 (inactive). Also, in test [5], the NADPH fluorescence slope was 4.4e-06 (inactive). In addition, the slope in test [6] was 0.00394 (inactive).

As for `CC(=O)n1nc(-c2ccco2)nc1SCc1ccccc1`, in test [1], the cell count worked out at 573. Also, the inhibition in test [1] was 2.8% (inactive); in test [3] it was -122% (inactive); in test [7], -22.5% (inactive); in test [8], -108% (inactive). The inhibition of aggregation in test [2] was 25.1% (inactive). Besides, the nuclei count was determined as 100% in test [2] and 94.1% in test [3]. Besides, in test [4], the fluorescence slope was -0.599 (inactive). For the same compound, in test [5], the NADPH fluorescence slope was 1.3e-05 (inactive). For the same compound, the slope in test [6] is 0.00839 (inactive).

For the compound `CN1CCN(S(=O)(=O)c2ccc(NC(=O)c3ccc(F)cc3)cc2)CC1`, the cell count in test [1] is 624. In addition, the inhibition in test [1] is 0% (inactive); in test [3] it was -22.1% (inactive); in test [7], 0.12% (inactive); in test [8], -12.3% (inactive). In addition, the inhibition of aggregation in test [2] was -2.2% (inactive). Besides, the nuclei count was found to be 105% in test [2] and 85% in test [3]. For the same compound, in test [4], the fluorescence slope was -0.424 (inactive). Moreover, the NADPH fluorescence slope in test [5] is -2.3e-05 (inactive). For the same compound, in test [6], the slope is 0.00505 (inactive).

In the case of `O=C(CN1CCN(C2CCCCC2)CC1)Nc1ccccc1-c1ccccc1`, the cell count in test [1] came to 273. Besides, the inhibition in test [1] was 18.4% (inactive); in test [3] it was -7.3% (inactive); in test [7], 2.95% (inactive); in test [8] it was 24.7% (inactive). Besides, the inhibition of aggregation in test [2] is 16.3% (inactive). Further, the nuclei count turned out to be 110% in test [2] and 105% in test [3]. Moreover, the fluorescence slope in test [4] is -0.609 (inactive). Moreover, the NADPH fluorescence slope in test [5] is -3.4e-05 (inactive). Also, the slope in test [6] is 0.00596 (inactive).

Consider `CCOC(=O)CN1CC23C=CC(O2)C(C(=O)NCc2ccc(F)cc2)C3C1=O` (centres undefined), for which the cell count in test [1] worked out at 572. In addition, the inhibition in test [1] is -2% (inactive); in test [3] it was -142% (inactive); in test [7], 14% (inactive); in test [8], 27.7% (inactive). In test [2], the inhibition of aggregation was 15.7% (inactive). Also, the nuclei count in test [2] came to 106%; in test [3] it was 131%. In addition, in test [4], the fluorescence slope is -0.589 (inactive). Further, in test [5], the NADPH fluorescence slope was -1.1e-05 (inactive). In addition, the slope in test [6] is 0.00638 (inactive).

On to `CCOC(=O)N1CCN(C(=O)c2ccc(CS(=O)(=O)c3ccc(OC)cc3)o2)CC1`, for which, in test [1], the cell count worked out at 516. Further, the inhibition was 2% (inactive) in test [1], 8.5% (inactive) in test [3], 14.8% (inactive) in test [7] and 23.8% (inactive) in test [8]. In addition, in test [2], the inhibition of aggregation is -23.5% (inactive). Further, the nuclei count in test [2] stood at 90.7%; in test [3], 133%. In addition, the fluorescence slope in test [4] is -0.39 (inactive). In test [5], the NADPH fluorescence slope was 2.2e-05 (inactive). In addition, in test [6], the slope is 0.0059 (inactive).

For the compound `COc1ccc(CNC(=O)c2ccc(CN3CCOCC3)cc2)cc1`, in test [1], the cell count is 645. The inhibition is -7.8% (inactive) in test [1], 7.3% (inactive) in test [3], 7.5% (inactive) in test [7] and -5.55% (inactive) in test [8]. The inhibition of aggregation in test [2] was -5.7% (inactive). Further, the values for the nuclei count in test [2] and in test [3] were 103% and 147%, respectively. Further, the fluorescence slope in test [4] was -0.472 (inactive). In addition, in test [5], the NADPH fluorescence slope is -2.6e-05 (inactive). Also, the slope in test [6] was 0.00567 (inactive).
